According to PubChem BioAssay (EPA / NIEHS):
The source made the active and inactive calls. Rule for the calls: active = hit-call score of the fitted dose curve at least 0.9, where 1 is the maximum; inactive = score below 0.9.

How the values were obtained:
[1] = ATG_E_Box_CIS: Attagene CIS-FACTORIAL HepG2 Assay for human Enhancer Box (E-box) (AID 2282936); conditions: HepG2 E-box cis-reporter transcription, actives raise or lower the signal
Method in brief: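 First, HepG2 cells receive multiple cis-regulated reporter constructs by transient transfection. Next, chemicals are applied for 24 h. Finally, reporter mRNA is quantified via RT-PCR and capillary electrophoresis, with DMSO as baseline.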

[2] = ATG_M_61_CIS: Attagene CIS-FACTORIAL HepG2 Assay for M61 Transcription Factor (Internal Marker) (AID 2282937); conditions: HepG2 Attagene CIS-FACTORIAL M61 internal marker reporter; actives raise or lower the signal
Method in brief: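 HepG2 cells transiently transfected with multiplexed cis-promoter reporter units reporting endogenous transcription factor activity, measured 24 h after dosing. Reporter mRNA quantified by RT-PCR and capillary electrophoresis; bidirectional fit against DMSO baseline.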

[3] = ATG_EGR_CIS: Attagene CIS-FACTORIAL HepG2 Assay for human Early Growth Response 1 (EGR1) (AID 2282938); conditions: HepG2 Attagene CIS-FACTORIAL EGR reporter mRNA; actives raise or lower the signal
Method in brief: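 HepG2 cells transiently transfected with cis-element-driven multiplexed reporter units, dosed for 24 h. EGR1-element reporter mRNA quantified by RT-PCR, 6-FAM labelling, HpaI digestion and capillary electrophoresis; bidirectional fit versus DMSO.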

[4] = ATG_M_19_CIS: Attagene CIS-FACTORIAL HepG2 Assay for M19 Transcription Factor (Internal Marker) (AID 2282939); conditions: HepG2 Attagene CIS-FACTORIAL M19 internal marker reporter; actives raise or lower the signal
Method in brief: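 Signals come from fluorescence of labelled reporter-specific PCR fragments resolved by capillary electrophoresis, following 24 h treatment of HepG2 cells transfected with cis-promoter reporter units; activity was fitted in both directions relative to DMSO.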

[5] = ATG_ERE_CIS: Attagene CIS-FACTORIAL HepG2 Assay for Estrogen Response Element (ERE) (AID 2282940); conditions: HepG2 ERE cis-reporter, Attagene RNA transcript; actives raise or lower the signal
Method in brief: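 Fluorescence of capillary-separated, FAM-labelled reporter cDNA fragments indicates reporter mRNA levels in HepG2 cells exposed to chemicals for 24 h. Transient transfection with cis-regulated units; data fitted in both directions against DMSO.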

[6] = ATG_Ets_CIS: Attagene CIS-FACTORIAL HepG2 Assay for human Erythroblast Transformation Specific (ETS) (AID 2282941); conditions: HepG2 ETS cis-reporter transcription, actives raise or lower the signal
Method in brief: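 HepG2 cells transiently transfected with cis-promoter reporter transcription units were dosed for 24 h; reporter mRNA was measured by RT-PCR, 6-FAM primer extension, HpaI digestion and capillary electrophoresis, with bidirectional fitting against DMSO baseline.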

[7] = target: Hepatocyte nuclear factor 3-beta (Homo sapiens) (UniProt Q9Y261); assay: ATG_FoxA2_CIS: Attagene CIS-FACTORIAL HepG2 Assay for human Forkhead box A2 (FOXA2) (AID 2282942); conditions: HepG2 cis-reporter transcription factor activity, 24 h; actives raise or lower the signal
Method in brief: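 HepG2 transiently transfected with a multiplexed cis-promoter reporter library read endogenous FOXA2 activity. After 24 h compound exposure, reporter mRNA was quantified by RT-PCR, HpaI digestion and capillary electrophoresis. Bidirectional fit against DMSO.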

[8] = ATG_FoxO_CIS: Attagene CIS-FACTORIAL HepG2 Assay for human Forkhead box O (FoxO) (AID 2282943); conditions: HepG2 Attagene cis-reporter, FoxO element, mRNA; actives raise or lower the signal
Method in brief: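 HepG2 cells transiently transfected with cis-element-driven reporter units report endogenous FoxO activity. After 24 h chemical exposure, reporter mRNA quantified by RT-PCR, fluorescent labeling, HpaI digestion and capillary electrophoresis; bidirectional fit versus DMSO.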

[9] = ATG_GLI_CIS: Attagene CIS-FACTORIAL HepG2 Assay for human Zinc Finger Protein GLI1 (AID 2282945); conditions: HepG2, Attagene cis-factorial reporter mRNA, GLI element; actives raise or lower the signal
Method in brief: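 Transiently transfected HepG2 cells report endogenous transcription factor activity via cis-element-driven reporter units. After 24 h compound exposure, reporter mRNA was measured by RT-PCR with capillary electrophoresis; bidirectional fitting against DMSO baseline.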

[10] = target: Bile acid receptor (Homo sapiens) (UniProt Q96RI1); assay: ATG_IR1_CIS: Attagene CIS-FACTORIAL HepG2 Assay for human Nuclear Receptor Subfamily 1 Group H Member 4 (NR1H4), IR1 submotif (AID 2282946); conditions: IR1 reporter transcription, actives raise or lower the signal
Method in brief: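 HepG2 cells transiently transfected with multiple cis-promoter-driven reporter units to measure endogenous transcription factor activity; 24 h exposure. Reporter mRNA read by RT-PCR, FAM labelling, HpaI digestion and capillary electrophoresis. Bidirectional fit versus DMSO.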

[11] = ATG_GRE_CIS: Attagene CIS-FACTORIAL HepG2 Assay for human Glucocorticoid Response Elements (GRE) (AID 2282947); conditions: HepG2 GRE cis-reporter, Attagene multiplex mRNA; actives raise or lower the signal
Method in brief: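 Endogenous transcription factor activity is read through cis-element reporter constructs transiently transfected into HepG2 cells. After 24 h treatment, labelled RT-PCR products are resolved by capillary electrophoresis; DMSO sets baseline for bidirectional curve fitting.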

[12] = ATG_ISRE_CIS: Attagene CIS-FACTORIAL HepG2 Assay for human Interferon Regulatory Factor 1 (IRF1) binding to an Interferon-Stimulated Response Element (ISRE) (AID 2282948); conditions: HepG2 ISRE cis-reporter (Attagene), mRNA transcription readout; actives raise or lower the signal
Method in brief: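 HepG2 cells transiently transfected with multiplexed cis-promoter reporter units; after 24 h compound exposure, reporter mRNA quantified by RT-PCR, FAM labelling, HpaI digestion and capillary electrophoresis. Bidirectional fit versus DMSO baseline.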

[13] = ATG_M_32_CIS: Attagene CIS-FACTORIAL HepG2 Assay for M32 Transcription Factor (Internal Marker) (AID 2282949); conditions: HepG2 Attagene cis-factorial M32 reporter, mRNA; actives raise or lower the signal;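 note: background control marker of the multiplexed CIS panel rather than a real target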
Method in brief: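 Following 24 h chemical exposure of HepG2 cells transiently expressing cis-promoter reporter constructs, reporter transcript levels were determined by RT-PCR with fluorescent labelling and capillary electrophoresis, then fitted bidirectionally against DMSO.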

[14] = ATG_M_06_CIS: Attagene CIS-FACTORIAL HepG2 Assay for M06 Transcription Factor (Internal Marker) (AID 2282950); conditions: HepG2 Attagene CIS-FACTORIAL M06 internal marker reporter; actives raise or lower the signal
Method in brief: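 HepG2 liver cells, 24 h exposure. Reporter transcripts from transfected cis-element constructs quantified by RT-PCR/capillary electrophoresis fluorescence. Bidirectional curve fit against DMSO.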

[15] = target: Hepatocyte nuclear factor 6 (Homo sapiens) (UniProt Q9UBC0); assay: ATG_HNF6_CIS: Attagene CIS-FACTORIAL HepG2 Assay for human Hepatocyte Nuclear Factor 6 (HNF6) (AID 2282952); conditions: HepG2 Attagene cis-factorial HNF6 reporter transcription; actives raise or lower the signal
Method in brief: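 Transiently transfected HepG2 cells expressing cis-regulated reporter transcription units were exposed to chemical for 24 h in a 24-well format. Reporter transcript abundance was determined by fluorescence capillary electrophoresis.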

[16] = target: Heat shock factor protein 1 (Homo sapiens) (UniProt Q00613); assay: ATG_HSE_CIS: Attagene CIS-FACTORIAL HepG2 Assay for human Heat Shock Transcription Factor 1 (HSE) (AID 2282953); conditions: HepG2 HSE cis-reporter, Attagene RNA transcription; actives raise or lower the signal
Method in brief: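 Endogenous transcription factor activity captured via cis-promoter reporter units transfected into HepG2; treatment lasted 24 h. Fluorescence intensity of reporter fragments analysed with bidirectional curve fitting, DMSO baseline.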

[17] = ATG_MRE_CIS: Attagene CIS-FACTORIAL HepG2 Assay for human Metal Responsive Element (MRE) (AID 2282954); conditions: HepG2 MRE cis-reporter transcription, Attagene multiplex; actives raise or lower the signal
Method in brief: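 Fluorescent reporter fragments separated by capillary electrophoresis give mRNA induction for the MRE unit after 24 h treatment of transfected HepG2 cells. Endogenous transcription-factor activity is read; DMSO serves as negative control and baseline.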

[18] = ATG_GATA_CIS: Attagene CIS-FACTORIAL HepG2 Assay for human GATA Binding Protein (AID 2282944); conditions: HepG2 GATA cis-element reporter, Attagene multiplex mRNA; actives raise or lower the signal
Method in brief: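 After transfecting HepG2 cells with multiple cis-regulated reporter units, chemicals are dosed for 24 h; isolated RNA undergoes RT-PCR and fluorescent labeling before capillary electrophoresis, with activity expressed against DMSO.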

[19] = target: Hypoxia-inducible factor 1-alpha (Homo sapiens) (UniProt Q16665); assay: ATG_HIF1a_CIS: Attagene CIS-FACTORIAL HepG2 Assay for human Hypoxia Inducible Factor 1 (HIF1A) (AID 2282951); conditions: HepG2 Attagene cis-factorial HIF1a reporter transcription; actives raise or lower the signal
Method in brief: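 HepG2 cells transiently transfected with multiple cis-regulated reporter transcription units measure endogenous transcription factor activity. After 24 h exposure, reporter mRNA is quantified by RT-PCR with 6-FAM labelling, HpaI digestion and capillary electrophoresis. Bidirectional fitting against DMSO.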

Measured: AC50

Sequence of Hepatocyte nuclear factor 6 (Homo sapiens) (Q9UBC0 whole entry, looked up): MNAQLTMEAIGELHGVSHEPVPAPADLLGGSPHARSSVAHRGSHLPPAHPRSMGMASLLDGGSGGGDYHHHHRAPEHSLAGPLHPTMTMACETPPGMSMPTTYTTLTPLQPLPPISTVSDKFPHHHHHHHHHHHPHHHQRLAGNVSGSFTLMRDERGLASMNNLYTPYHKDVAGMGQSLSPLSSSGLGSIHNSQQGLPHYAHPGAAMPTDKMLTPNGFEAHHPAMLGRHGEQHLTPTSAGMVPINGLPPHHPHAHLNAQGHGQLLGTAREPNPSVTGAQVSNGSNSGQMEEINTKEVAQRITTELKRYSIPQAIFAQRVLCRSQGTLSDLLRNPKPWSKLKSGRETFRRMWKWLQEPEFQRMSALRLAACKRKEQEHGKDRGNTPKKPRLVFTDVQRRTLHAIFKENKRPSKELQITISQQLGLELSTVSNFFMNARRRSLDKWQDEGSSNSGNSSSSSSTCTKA
Sequence of Heat shock factor protein 1 (Homo sapiens) (Q00613 whole entry, looked up, the tested form may be a part): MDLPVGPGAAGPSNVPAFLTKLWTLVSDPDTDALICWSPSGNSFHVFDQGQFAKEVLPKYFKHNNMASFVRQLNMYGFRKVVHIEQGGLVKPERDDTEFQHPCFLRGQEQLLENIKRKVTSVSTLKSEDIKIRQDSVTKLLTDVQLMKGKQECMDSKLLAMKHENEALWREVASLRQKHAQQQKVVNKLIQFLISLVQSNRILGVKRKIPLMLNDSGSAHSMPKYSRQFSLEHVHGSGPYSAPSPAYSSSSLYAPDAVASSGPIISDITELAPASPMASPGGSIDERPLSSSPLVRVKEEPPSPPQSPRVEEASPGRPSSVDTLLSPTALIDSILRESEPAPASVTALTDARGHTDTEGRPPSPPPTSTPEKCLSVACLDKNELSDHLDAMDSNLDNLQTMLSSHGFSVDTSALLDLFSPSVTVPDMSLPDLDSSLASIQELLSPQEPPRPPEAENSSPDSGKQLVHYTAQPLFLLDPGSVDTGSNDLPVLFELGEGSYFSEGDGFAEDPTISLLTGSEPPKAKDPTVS
Sequence of Hepatocyte nuclear factor 3-beta (Homo sapiens) (Q9Y261 whole entry, looked up): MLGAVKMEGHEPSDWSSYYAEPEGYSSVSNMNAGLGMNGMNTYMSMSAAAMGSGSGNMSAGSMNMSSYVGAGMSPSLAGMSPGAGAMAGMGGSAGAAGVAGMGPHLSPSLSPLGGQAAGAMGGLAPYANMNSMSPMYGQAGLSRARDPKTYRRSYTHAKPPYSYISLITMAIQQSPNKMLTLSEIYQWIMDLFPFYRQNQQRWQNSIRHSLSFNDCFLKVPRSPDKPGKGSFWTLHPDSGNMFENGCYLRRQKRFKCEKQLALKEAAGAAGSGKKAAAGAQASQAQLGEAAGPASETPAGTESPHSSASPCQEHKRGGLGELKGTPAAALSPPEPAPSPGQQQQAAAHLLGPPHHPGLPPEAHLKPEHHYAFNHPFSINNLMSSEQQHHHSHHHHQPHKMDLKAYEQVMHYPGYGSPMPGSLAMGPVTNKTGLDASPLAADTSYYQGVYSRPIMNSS
Sequence of Hypoxia-inducible factor 1-alpha (Homo sapiens) (Q16665 whole entry, looked up): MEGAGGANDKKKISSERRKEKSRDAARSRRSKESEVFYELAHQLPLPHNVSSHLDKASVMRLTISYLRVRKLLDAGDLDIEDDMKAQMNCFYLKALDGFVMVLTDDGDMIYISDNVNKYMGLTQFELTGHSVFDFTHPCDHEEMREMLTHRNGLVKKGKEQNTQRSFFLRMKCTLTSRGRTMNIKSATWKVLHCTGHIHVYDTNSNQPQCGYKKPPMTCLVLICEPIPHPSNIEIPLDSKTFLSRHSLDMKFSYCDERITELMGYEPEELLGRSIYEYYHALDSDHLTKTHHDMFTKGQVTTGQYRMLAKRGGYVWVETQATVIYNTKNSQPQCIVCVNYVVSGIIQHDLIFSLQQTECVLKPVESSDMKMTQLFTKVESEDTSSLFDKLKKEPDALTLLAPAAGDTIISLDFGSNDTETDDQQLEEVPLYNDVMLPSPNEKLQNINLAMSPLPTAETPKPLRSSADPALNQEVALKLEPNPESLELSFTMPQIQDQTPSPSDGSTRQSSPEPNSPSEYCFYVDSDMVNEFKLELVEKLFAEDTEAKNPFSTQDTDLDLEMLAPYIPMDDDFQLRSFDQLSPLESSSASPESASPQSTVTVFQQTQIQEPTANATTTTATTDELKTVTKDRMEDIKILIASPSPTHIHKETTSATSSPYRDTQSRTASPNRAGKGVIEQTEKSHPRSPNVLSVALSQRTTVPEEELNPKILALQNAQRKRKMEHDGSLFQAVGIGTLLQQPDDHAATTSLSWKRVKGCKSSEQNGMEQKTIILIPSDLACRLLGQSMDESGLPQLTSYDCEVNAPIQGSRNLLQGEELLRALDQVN
Sequence of Bile acid receptor (Homo sapiens) (Q96RI1 whole entry, looked up): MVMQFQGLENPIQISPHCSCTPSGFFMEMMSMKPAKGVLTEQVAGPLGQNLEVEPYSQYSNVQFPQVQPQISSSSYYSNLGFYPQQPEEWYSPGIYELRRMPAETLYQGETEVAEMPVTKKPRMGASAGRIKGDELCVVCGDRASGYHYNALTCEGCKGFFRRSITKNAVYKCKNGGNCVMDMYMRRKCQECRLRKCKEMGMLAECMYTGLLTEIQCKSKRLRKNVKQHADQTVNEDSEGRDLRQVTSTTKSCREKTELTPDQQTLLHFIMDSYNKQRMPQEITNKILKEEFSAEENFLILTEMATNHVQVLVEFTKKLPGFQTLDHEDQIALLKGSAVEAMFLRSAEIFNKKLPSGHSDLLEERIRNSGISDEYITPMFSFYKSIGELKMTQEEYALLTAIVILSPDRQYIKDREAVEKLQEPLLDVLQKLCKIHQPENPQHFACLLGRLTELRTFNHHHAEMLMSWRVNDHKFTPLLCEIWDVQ

OC[C@H]1O[C@@H](O[C@H]2[C@H](O)[C@@H](O)[C@H](O)O[C@@H]2CO)[C@H](O)[C@@H](O)[C@H]1O
inactive: [1] | [2] | [3] | [4] | [5] | [6] | [7] | [8] | [9] | [10] | [11] | [12] | [13] | [14] | [15] | [16] | [17]

CC(=O)N(C)C
inactive: [1] | [2] | [3] | [6] | [7] | [8] | [18] | [9] | [11] | [12] | [14] | [19] | [16]

CNC(=C[N+](=O)[O-])NCCSCc1ccc(CN(C)C)o1
inactive: [1] | [2] | [3] | [4] | [5] | [6] | [7] | [8] | [18] | [9] | [12] | [13] | [14]

CC(O)CNCC(C)O (stereo not given)
inactive: [1] | [2] | [3] | [4] | [6] | [7] | [8] | [18] | [9] | [12] | [13] | [15] | [16] | [17]

c1ccc2scnc2c1
inactive: [1] | [2] | [3] | [5] | [6] | [7] | [8] | [18] | [9] | [13] | [14] | [15] | [16] | [17]

C=C(C)C(=O)OCCOCCOC(=O)C(=C)C
inactive: [1] | [2] | [3] | [5] | [6] | [7] | [8] | [18] | [9] | [10] | [13] | [14] | [15] | [16] | [17]

CCCCCCCCCCCCOCCOS(=O)(=O)O
inactive: [1] | [2] | [3] | [4] | [5] | [6] | [7] | [8] | [18] | [9] | [12] | [13] | [14] | [19] | [15] | [16] | [17]

CC=CC(=O)C1=C(C)C=CCC1(C)C
inactive: [1] | [2] | [3] | [5] | [6] | [7] | [8] | [18] | [9] | [10] | [11] | [12] | [13] | [19] | [15] | [16] | [17]

CC(=O)OCC=C(C)CCC=C(C)CCC=C(C)C
active: [4] 183 µM | [6] 179 µM | [7] 146 µM | [8] 128 µM | [18] 167 µM | [9] 164 µM | [12] 147 µM | [16] 72.3 µM | [17] 100 µM
inactive: [2] | [3] | [13] | [14] | [19] | [15]
